# According to the supplement of paper PMC8728848:
# About 410 targets per protein were measured; listed, in parts, are those with the strongest signals and a random draw of the rest.
# How the values were obtained:
# Experiment in all cases: glycan array binding signal (z-score within array); higher = stronger binding
# Settings in all cases: glycan notation: IUPAC condensed, linker removed
# [1] = biological target: Fuc(a1-2)Gal(b1-3)[Fuc(a1-4)]GlcNAc
# Summary of the method: (§1)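 Arrays were curated from the Consortium for Functional Glycomics database, 3228 in total, and kept only where the protein sequence was available. Binding is expressed as a within-array Z-score. This score was averaged across arrays of the same protein sequence at different concentrations or buffers and across linkers, and negative values can be read as non-binding.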
# [2] = biological target: Fuc(a1-2)Gal(b1-4)[Fuc(a1-3)]GlcNAc
# Summary of the method: as §1
# [3] = biological target: Fuc(a1-2)Gal(b1-4)[Fuc(a1-3)]GlcNAc(b1-3)Gal(b1-4)[Fuc(a1-3)]GlcNAc(b1-3)Gal(b1-4)[Fuc(a1-3)]GlcNAc
# Summary of the method: as §1
# [4] = biological target: Fuc(a1-2)Gal(b1-4)[Fuc(a1-3)]GlcNAc(b1-3)[Neu5Ac(a2-6)Gal(b1-4)GlcNAc(b1-6)]Gal(b1-4)Glc
# Summary of the method: as §1
# [5] = biological target: Fuc(a1-2)[Gal(a1-3)]Gal(b1-3)GalNAc
# Summary of the method: as §1
# [6] = biological target: Fuc(a1-3)[Gal(b1-4)]GlcNAc(b1-2)Man(a1-3)[Fuc(a1-3)[Gal(b1-4)]GlcNAc(b1-2)Man(a1-6)]Man(b1-4)GlcNAc(b1-4)GlcNAc
# Summary of the method: as §1
# [7] = biological target: Gal(a1-3)Gal(b1-3)GlcNAc(b1-2)Man
# Summary of the method: as §1
# [8] = biological target: Gal(a1-3)Gal(b1-3)[Fuc(a1-4)]GlcNAc(b1-2)Man(a1-3)[Gal(a1-3)Gal(b1-3)[Fuc(a1-4)]GlcNAc(b1-2)Man(a1-6)]Man(b1-4)GlcNAc(b1-4)GlcNAc
# Summary of the method: as §1
# Gal(b1-3)Gal(b1-4)GlcNAc = biological target: Gal(b1-3)Gal(b1-4)GlcNAc
# Summary of the method: as §1
# [9] = biological target: Gal(b1-3)GalNAc(b1-4)Gal(b1-4)Glc
# Summary of the method: as §1
# Gal(b1-3)GlcNAc(b1-2)Man = biological target: Gal(b1-3)GlcNAc(b1-2)Man
# Summary of the method: as §1
# [10] = biological target: Gal(b1-3)[Neu5Ac(a2-6)]GlcNAc
# Summary of the method: as §1
# [11] = biological target: Gal(b1-3)[Neu5Ac(a2-6)]GlcNAc(a1-4)Gal(b1-4)Glc
# Summary of the method: as §1
# [12] = biological target: Gal(b1-4)GlcNAc(b1-2)[Gal(b1-4)GlcNAc(b1-6)]Man(a1-6)[GlcNAc(b1-4)][Gal(b1-4)GlcNAc(b1-2)Man(a1-3)]Man(b1-4)GlcNAc(b1-4)GlcNAc
# Summary of the method: as §1
# [13] = biological target: Gal(b1-4)GlcNAc(b1-3)Gal(b1-4)GlcNAc(b1-2)[Gal(b1-4)GlcNAc(b1-3)Gal(b1-4)GlcNAc(b1-6)]Man(a1-6)[Gal(b1-4)GlcNAc(b1-3)Gal(b1-4)GlcNAc(b1-2)Man(a1-3)]Man(b1-4)GlcNAc(b1-4)GlcNAc
# Summary of the method: as §1
# [14] = biological target: Gal(b1-4)GlcNAc(b1-3)[Gal(b1-4)GlcNAc(b1-6)]GalNAc
# Summary of the method: as §1
# [15] = biological target: Gal(b1-4)GlcNAc(b1-6)[Gal(b1-3)]GlcNAc
# Summary of the method: as §1
# Gal3S(b1-4)Glc = biological target: Gal3S(b1-4)Glc
# Summary of the method: as §1
# Gal3S(b1-4)GlcNAc = biological target: Gal3S(b1-4)GlcNAc
# Summary of the method: as §1
# Gal6S(b1-3)GlcNAc = biological target: Gal6S(b1-3)GlcNAc
# Summary of the method: as §1
# Gal6S(b1-4)Glc6S = biological target: Gal6S(b1-4)Glc6S
# Summary of the method: as §1
# Gal6S(b1-4)GlcNAc6S = biological target: Gal6S(b1-4)GlcNAc6S
# Summary of the method: as §1
# [16] = biological target: GalNAc(b1-3)Gal(a1-4)Gal(b1-4)GlcNAc
# Summary of the method: as §1
# [17] = biological target: GalNAc3S(b1-4)[Fuc(a1-3)]GlcNAc
# Summary of the method: as §1
# Glc(b1-6)Glc = biological target: Glc(b1-6)Glc
# Summary of the method: as §1
# [18] = biological target: GlcNAc(a1-4)Gal(b1-4)GlcNAc(b1-3)Gal(b1-4)GlcNAc(b1-3)Gal(b1-4)GlcNAc
# Summary of the method: as §1
# [19] = biological target: GlcNAc(b1-2)Gal(b1-3)GalNAc
# Summary of the method: as §1
# [20] = biological target: GlcNAc(b1-2)Man(a1-3)[GlcNAc(b1-4)][GlcNAc(b1-2)Man(a1-6)]Man(b1-4)GlcNAc(b1-4)[Fuc(a1-6)]GlcNAc
# Summary of the method: as §1
# [21] = biological target: GlcNAc(b1-3)Gal(b1-3)GalNAc
# Summary of the method: as §1
# [22] = biological target: GlcNAc(b1-3)Gal(b1-4)GlcNAc(b1-2)[GlcNAc(b1-3)Gal(b1-4)GlcNAc(b1-6)]Man(a1-6)[GlcNAc(b1-3)Gal(b1-4)GlcNAc(b1-2)Man(a1-3)]Man(b1-4)GlcNAc(b1-4)GlcNAc
# Summary of the method: as §1
# [23] = biological target: GlcNAc(b1-3)Gal(b1-4)GlcNAc(b1-6)[GlcNAc(b1-3)Gal(b1-3)]GalNAc
# Summary of the method: as §1
# [24] = biological target: GlcNAc(b1-3)[GlcNAc(b1-4)][GlcNAc(b1-6)]GlcNAc
# Summary of the method: as §1
# Kdn(a2-3)Gal(b1-4)GlcNAc = biological target: Kdn(a2-3)Gal(b1-4)GlcNAc
# Summary of the method: as §1
# [25] = biological target: Man(a1-2)Man(a1-2)Man(a1-3)[Man(a1-2)Man(a1-6)[Man(a1-3)]Man(a1-6)]Man(b1-4)GlcNAc(b1-4)GlcNAc
# Summary of the method: as §1
# Man(a1-3)[Man(a1-6)]Man = biological target: Man(a1-3)[Man(a1-6)]Man
# Summary of the method: as §1
# [26] = biological target: Neu5Ac(a2-3)Gal(b1-3)GlcNAc(b1-2)Man(a1-3)[Neu5Ac(a2-3)Gal(b1-3)GlcNAc(b1-2)Man(a1-6)]Man(b1-4)GlcNAc(b1-4)GlcNAc
# Summary of the method: as §1
# [27] = biological target: Neu5Ac(a2-3)Gal(b1-3)GlcNAc(b1-2)[Neu5Ac(a2-3)Gal(b1-3)GlcNAc(b1-4)]Man(a1-6)[Neu5Ac(a2-3)Gal(b1-3)GlcNAc(b1-2)Man(a1-3)]Man(b1-4)GlcNAc(b1-4)GlcNAc
# Summary of the method: as §1
# [28] = biological target: Neu5Ac(a2-3)Gal(b1-4)GlcNAc(b1-3)Gal(b1-4)GlcNAc(b1-3)Gal(b1-4)GlcNAc(b1-2)Man(a1-3)[Neu5Ac(a2-3)Gal(b1-4)GlcNAc(b1-3)Gal(b1-4)GlcNAc(b1-3)Gal(b1-4)GlcNAc(b1-2)Man(a1-6)]GalNAc
# Summary of the method: as §1
# [29] = biological target: Neu5Ac(a2-3)Gal(b1-4)[Fuc(a1-3)]GlcNAc(b1-6)[Gal(b1-3)]GalNAc
# Summary of the method: as §1
# [30] = biological target: Neu5Ac(a2-3)Gal(b1-4)[Fuc(a1-3)]GlcNAc6S
# Summary of the method: as §1
# Neu5Ac(a2-8)Neu5Ac = biological target: Neu5Ac(a2-8)Neu5Ac
# Summary of the method: as §1
# [31] = biological target: Neu5Gc(a2-3)Gal(b1-4)GlcNAc
# Summary of the method: as §1
# [32] = biological target: Neu5Gc(a2-8)Neu5Gc(a2-3)Gal(b1-4)GlcNAc
# Summary of the method: as §1
# [33] = biological target: Neu5Gc(a2-8)Neu5Gc(a2-6)Gal(b1-4)GlcNAc
# Summary of the method: as §1
binder,measurement,setting,value
Epa15 (Candida glabrata) (protein) MGSSHHHHHHSSGLVPRGSHMASDPTTFPLGCSPEFTKTKKGLSMELYRYDYLPPGSYPCWDSAYLNPSYPRTGYKAKKLIATVDGVSGDINFKFNPKFGCKAIPDYLPSNFNYHEPITITNFTMILYGYFMPKTTAFHTFYVTADDLLFMNFGAGNAFDCCRREETADKFGNYAAYSVWGKKSLKNELTVYLHTGVYYPIRLFYNNRDYIAQLDIRFKTEHSNAIITNFTDYFYSVDDSSLGCPGLI,glycan array binding signal (z-score),[1],-0.446
same,glycan array binding signal (z-score),[2],-0.361
same,glycan array binding signal (z-score),[3],-0.446
same,glycan array binding signal (z-score),[4],-0.092
same,glycan array binding signal (z-score),[5],-0.127
same,glycan array binding signal (z-score),[6],-0.403
same,glycan array binding signal (z-score),[7],1.8
same,glycan array binding signal (z-score),[8],1.85
same,glycan array binding signal (z-score),Gal(b1-3)Gal(b1-4)GlcNAc,0.625
same,glycan array binding signal (z-score),[9],2.64
same,glycan array binding signal (z-score),Gal(b1-3)GlcNAc(b1-2)Man,0.38
same,glycan array binding signal (z-score),[10],2.5
same,glycan array binding signal (z-score),[11],-0.269
same,glycan array binding signal (z-score),[12],-0.041
same,glycan array binding signal (z-score),[13],2.71
same,glycan array binding signal (z-score),[14],5.02
same,glycan array binding signal (z-score),[15],5.53
same,glycan array binding signal (z-score),Gal3S(b1-4)Glc,-0.053
same,glycan array binding signal (z-score),Gal3S(b1-4)GlcNAc,-0.488
same,glycan array binding signal (z-score),Gal6S(b1-3)GlcNAc,2.78
same,glycan array binding signal (z-score),Gal6S(b1-4)Glc6S,4.58
same,glycan array binding signal (z-score),Gal6S(b1-4)GlcNAc6S,10.6
same,glycan array binding signal (z-score),[16],0.652
same,glycan array binding signal (z-score),[17],-0.141
same,glycan array binding signal (z-score),Glc(b1-6)Glc,-0.464
same,glycan array binding signal (z-score),[18],-0.452
same,glycan array binding signal (z-score),[19],-0.411
same,glycan array binding signal (z-score),[20],-0.557
same,glycan array binding signal (z-score),[21],-0.444
same,glycan array binding signal (z-score),[22],0.605
same,glycan array binding signal (z-score),[23],-0.188
same,glycan array binding signal (z-score),[24],-0.536
same,glycan array binding signal (z-score),Kdn(a2-3)Gal(b1-4)GlcNAc,-0.317
same,glycan array binding signal (z-score),[25],-0.285
same,glycan array binding signal (z-score),Man(a1-3)[Man(a1-6)]Man,-0.303
same,glycan array binding signal (z-score),[26],0.415
same,glycan array binding signal (z-score),[27],-0.226
same,glycan array binding signal (z-score),[28],2.56
same,glycan array binding signal (z-score),[29],1.87
same,glycan array binding signal (z-score),[30],-0.461
same,glycan array binding signal (z-score),Neu5Ac(a2-8)Neu5Ac,-0.571
same,glycan array binding signal (z-score),[31],-0.437
same,glycan array binding signal (z-score),[32],-0.346
same,glycan array binding signal (z-score),[33],-0.395
